Screens as filed in PubChem.
tim23-1 inh = inhibits growth of tim23-1 mutant yeast; hit rate 1.3% among 330,000; inhibition, % at 20 µM; S. cerevisiae tim23-1 growth, BacTiter-Glo luminescence, 24 h;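 active = growth inhibition of the mutant yeast at or above 50%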;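 also: temperature-sensitive mutant grown at 25 °C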
TIM10 inh = TIM10 yeast growth inhibition | inhibition, % at 10 µM | hit rate 1.4% among 330,000 | S. cerevisiae TIM10 strain growth, BacTiter-Glo luminescence, 24 h;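 active = inhibition of 40% or more at the single tested concentration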;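 also: wild-type TIM10 isogenic control strain grown at permissive 25 °C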
SKKanGAS inh = inhibitors of SKKanGAS S. pyogenes growth in kanamycin (SK-promoter or general growth effect); hit rate 1.3% among 300,000; inhibition, % at 7.5 µM; AID 1662; BacTiter-Glo, 6 h;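 active = mean replicate score, as percent of positive control median, at least 50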;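 also: strain carries kanamycin resistance gene driven by streptokinase promoter and grows in 40 µg/ml kanamycin; loss of luminescence reflects streptokinase promoter inhibition or plain growth inhibition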
PfHsp90 yeast 2 = reduces growth (ATP signal) of yeast expressing P. falciparum Hsp90 | S. cerevisiae expressing PfHsp90, BacTiter-Glo ATP, 48 h; yeast lacking PDR1 and PDR3 efflux regulators | hit rate 0.32% among 310,000 | inhibition, % at 9.4 µM | AID 504621;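 active = every replicate shows inhibition above about 80%, whatever the replicate mean, limit read from the data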
tim10-1 inh = growth inhibitors of tim10-1 mutant yeast. S. cerevisiae tim10-1 ts strain growth, BacTiter-Glo, 24 h. inhibition, % at 20 µM. hit rate 2.2% among 330,000;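 active = inhibition of at least 40%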;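 also: mutant grown at 25 °C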
tim23-1 confirm = tim23-1 yeast growth inhibition, confirmed. hit rate 83% among 4,400. inhibition, % at 20 µM. shares compounds with tim23-1 inh. AID 463218. S. cerevisiae tim23-1 growth, BacTiter-Glo luminescence, 24 h;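 active = inhibition above about 39% in either of two replicate wells at 20 µM, limit read from the data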;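 also: temperature-sensitive tim23-1 mutant grown at 25 °C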
Numbers stand for hits; . = inactive; / = no result shown; + = active, no number. A selection: hits, their analogues and other compounds. The true share with any hit is near 4.4%.

SMILES	tim23-1 inh	TIM10 inh	SKKanGAS inh	PfHsp90 yeast 2	tim10-1 inh	tim23-1 confirm
O=C(/C(=C/O)N=Nc1ccc(Cl)cc1)c1ccncc1	62	.	.	.	.	57
Cc1cccn2c(=O)c(C=O)c(N3CCCCC3)nc12	.	.	.	.	.	/
Cc1nc(-c2ccccc2)cc(=O)[nH]1	.	.	.	/	.	/
COc1cc(NC(=O)c2ccccc2)c(OC)cc1NC(=O)CN1C(=O)NC2(CCCCC2C)C1=O (stereo unspecified)	.	.	/	.	.	/
CSc1ncccc1C(=O)OCC(=O)N1CCc2ccccc21	.	.	/	.	.	/
Cc1ccc(C(=O)COC(=O)C2CC3CCCC(C2)C3=O)cc1[N+](=O)[O-] (stereo unspecified)	.	.	.	.	.	/
O=C(NCc1ccccc1C(F)(F)F)C1CCC(=O)N(C2CC2)C1 (stereo unspecified)	.	.	.	.	.	/
CC1(C)OC(=O)C(=Cc2ccc[nH]2)C(=O)O1	76	.	.	.	.	53
CC(Oc1cccc(Cl)c1)C(=O)Nc1nc(-c2ccccn2)cs1 (stereo unspecified)	67	.	.	.	.	55
Cc1cc(-c2ccccc2)n[nH]1	.	.	.	.	.	/
CC(C)NC(=S)N/N=C/C1=CCC2CC1C2(C)C (stereo unspecified)	55.9	.	.	.	.	.
CCCN1C(=O)C(=O)c2cc(C)ccc21	.	.	/	.	.	/
CCOC(=O)C1=CN(Cc2cccc(F)c2)S(=O)(=O)NC1c1ccc(Br)cc1F (stereo unspecified)	56	.	/	.	.	46
O=C(N/N=C/c1ccccc1)c1c(O)c2ccccc2[nH]c1=O	73	.	.	.	.	.
Cc1[nH]n(C(N)=S)c(=O)c1N=Nc1cccc(C(F)(F)F)c1	.	.	.	.	.	/
Cn1c(=O)c(C(=O)NCc2ccc(F)cc2)c(O)c2ccccc21	.	.	.	.	.	/
CCN1CCN(S(=O)(=O)c2ccc(Cl)c(C(=O)N(C)Cc3ccc(Cl)cc3Cl)c2)CC1	.	.	.	.	.	/
CCc1oc2ccccc2c1C(=O)c1cc(Br)c(O)c(Br)c1	56	.	50	.	.	.
O=C(O)c1cn(-c2ccc(N3CCCC3)c(F)c2)c2c(F)c(F)c(F)cc2c1=O	53	.	.	106	.	.
Cc1ccccc1-c1ocnc1C(=O)Nc1ccccc1NC(=O)c1ccccn1	50	.	.	.	.	49
COc1ccccc1/C=N/OCc1ccc(C#N)cc1	.	.	.	.	.	/
CC(=O)c1c(O)c2ccccc2n(Cc2ccccc2)c1=O	56.3	.	.	.	.	.
O=C(N/N=C/C(Br)=C/c1ccccc1)c1ccccc1F	69	.	.	.	.	51
Cc1cc(NC(=O)C(C)SCC(=O)Nc2ccccc2C(C)(C)C)no1 (stereo unspecified)	.	.	.	.	.	/
Cc1cccc(NC(=O)CCCCCN2C(=O)[C@@H]3Cc4ccccc4CN3C2=O)c1	.	.	.	.	.	/
SMILES	tim23-1 inh	TIM10 inh	SKKanGAS inh	PfHsp90 yeast 2	tim10-1 inh	tim23-1 confirm
CCOC(=O)c1cnc(-n2nc(C)cc2C)nc1NCCc1ccccc1	50.5	.	.	.	.	57.9
CCOC(=O)c1sc(N(Cc2ccccc2)C(=O)CCl)nc1C	62	.	.	.	.	48
CCOC(=O)Nc1ccc(C(=O)Oc2ccccc2)c(O)c1	57	.	.	.	.	54
Cc1sc2nc[nH]c(=O)c2c1-c1ccc(F)cc1	.	.	.	.	.	/
CN1CCN(c2nc(-c3cccnc3)nc3scc(-c4ccccc4)c23)CC1	.	.	.	.	.	/
O=C1ON=C(c2ccccc2)/C1=C/c1ccccc1	51	.	.	.	.	39
COc1cc2sc3cc(NCc4ccc(C)o4)ccc3c(=O)c2cc1OC	58	.	/	/	.	72
O=C1OCCN1C(=O)[C@H]1[C@H](c2ccccc2)C(c2ccc(F)cc2)=NN1c1ccc(Br)cc1	.	.	/	.	.	/
CCOC(=O)C1CCCN(C(=O)c2sc3nc(-c4ccccc4)cn3c2C)C1 (stereo unspecified)	.	.	.	.	.	/
Cc1ccc(/C=N/n2c(C3CCCCC3)n[nH]c2=S)cc1	57	.	.	.	.	.
CS(=O)(=O)c1ccc(NC(=O)CCCc2nc3ccccc3c(=O)[nH]2)cc1	.	.	.	/	.	/
Cc1csc2nc(O)c(C(=O)NCCC3=CCCCC3)c(=O)n12	66	.	.	.	.	44
Cc1ccc(-c2nc3c(c(=O)c4ccccc4n3C)c(=O)n2Cc2ccco2)cc1	53	.	.	.	.	46
Cc1nnc(-c2ccccc2)nc1N1CCOCC1	.	.	.	.	.	/
CC(=O)N(C)c1ccc(NS(=O)(=O)c2cccc3nsnc23)cc1	.	.	.	.	.	/
Cc1nc2cc(-c3ccccc3)sc2c(=O)n1N	51	.	63	.	.	53
CN(C(=O)CSc1nc2ccccc2o1)C1CCCCC1	.	.	/	/	.	/
O=C(COC(=O)c1ccc2ncsc2c1)Nc1cc(Cl)ccc1F	56	.	/	.	.	41
Cc1ccc(NC(=O)C2CCN(S(=O)(=O)c3ccc4c(c3)NC(=O)C(C)S4)CC2)cc1Cl (stereo unspecified)	.	.	.	.	.	/
COc1ccc(NCc2nn(CC(=O)c3ccc(Br)cc3)c3[n+]2CCCCC3)cc1	.	.	.	.	.	/
COc1ccc(C(=S)N2CCN(c3ccccc3C)CC2)cc1	51	.	.	.	.	40
O=C(COC(=O)c1ccc(F)cc1)NC1CC1	.	.	/	.	.	/
COc1cc(/C=C/C(=O)OCC(=O)c2ccc(OC(F)F)cc2)ccc1O	65	.	/	.	.	54
Cc1ccccc1Oc1cc(NC(=O)CCCn2nc(C)c([N+](=O)[O-])c2C)cc([N+](=O)[O-])c1	.	.	.	.	.	/
COc1cccc(/C=N/Nc2nccnc2Cl)c1O	66.5	.	.	.	.	61.0
SMILES	tim23-1 inh	TIM10 inh	SKKanGAS inh	PfHsp90 yeast 2	tim10-1 inh	tim23-1 confirm
COC(=O)[C@H](CC(C)C)N1Cc2cc(OC)cc(OC)c2-c2ccccc2S1(=O)=O	50	.	/	.	.	.
CC[n+]1c(/C=C/N(C)c2ccccc2)n(-c2ccccc2)c2ccc(-c3nc4ccccc4s3)cc21	79.8	.	98.8	.	.	65.2
CC1Cc2ccccc2N1C(=O)c1ccc2snnc2c1 (stereo unspecified)	.	.	/	/	.	/
CCOC(=O)c1cccc(OC(=O)CCNC(=O)c2ccc(Cl)cc2)c1	57	.	/	.	.	51
Cc1ccc(C(=O)Nc2nc(-c3ccccn3)cs2)s1	62	.	/	.	.	55
COc1ccccc1CNC(=O)C(C)n1cccc1C(=O)c1ccccc1 (stereo unspecified)	.	.	.	.	.	/
COc1cc(/C=C2\SC(=S)N(NS(=O)(=O)c3ccc(C)cc3)C2=O)cc(OC)c1OC	.	.	.	.	.	/
